# Screens deposited in PubChem by National Center for Advancing Translational Sciences (NCATS).
# ClpP mod – qHTS Assay for Activators of ClpP; ATP-dependent Clp protease proteolytic subunit (Bacillus subtilis (strain 168)), P80244; purified B. subtilis ClpP, FRET peptide cleavage, 20 min; Potency, µM (series often up to 57.5 µM), for the others: at the top dose activity change, negative = active; hit rate 1.9% among 340,000; active = well fitted falling curve with a large enough effect; inconclusive = small, poorly fitted or top-dose-only effect; inactive = no such curve, though single readings can be large or run the other way; note: potency is the fitted concentration of half-maximal effect; the source files actives as falling curves though it sought activators and does not explain the sign; nearly all actives have a fitted effect of over 65% in size
# Target sequence (P80244 whole entry, looked up): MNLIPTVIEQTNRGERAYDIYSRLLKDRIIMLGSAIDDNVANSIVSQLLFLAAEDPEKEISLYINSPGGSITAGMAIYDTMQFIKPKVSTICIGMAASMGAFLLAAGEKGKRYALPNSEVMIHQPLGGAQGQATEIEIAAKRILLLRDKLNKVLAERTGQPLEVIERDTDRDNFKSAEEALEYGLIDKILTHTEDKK
#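 Buffer: 100 mM Tris/HCl pH8, 100 mM KCl, 0.05% low protease BSA, 2.5% glycerol, 0.01% Tween-20. ClpP 10 microg/mL final; 20 min RT; delta FRET normalized to ADEP and DMSO controls.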
# p53 reactivation – re-activators of mutant p53. H1299 p53-A138V BP100-luciferase reporter, luminescence, 24 h. hit rate 0.063% among 320,000. AID 504706. Potency, µM (highest dose often 92.2 µM), for inactives: at the highest dose activity change, positive = activation, usual class: activators; note: potency is the fitted concentration of half-maximal effect; % of control where 0% means no effect; nearly all actives have a fitted effect of over 45% in size
#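 H1299 (p53-null), stable ts p53-A138V + BP100-Luc; 1000 cells/well, Opti-MEM/10% FBS; cpd 4 pt, 1:5; 24 h, 37 deg C, 5% CO2; detection reagent 10 min RT; luminescence.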
# B2AR arrestin – recruits beta-arrestin to the human beta2-adrenergic receptor. P07550. beta-arrestin recruitment to beta2AR, cell-based reporter. Potency, µM (titrated, usually from 46.1 µM), for the others: top-dose activation, most hits filed as activators. hit rate 0.02% among 330,000. AID 492947;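 note: potency is the fitted concentration of half-maximal effect; 0% = DMSO controls and full agonism = EC100 isoproterenol or metaproterenol; nearly all actives have a fitted effect of over 65% in size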
# Target sequence (P07550 whole entry, looked up): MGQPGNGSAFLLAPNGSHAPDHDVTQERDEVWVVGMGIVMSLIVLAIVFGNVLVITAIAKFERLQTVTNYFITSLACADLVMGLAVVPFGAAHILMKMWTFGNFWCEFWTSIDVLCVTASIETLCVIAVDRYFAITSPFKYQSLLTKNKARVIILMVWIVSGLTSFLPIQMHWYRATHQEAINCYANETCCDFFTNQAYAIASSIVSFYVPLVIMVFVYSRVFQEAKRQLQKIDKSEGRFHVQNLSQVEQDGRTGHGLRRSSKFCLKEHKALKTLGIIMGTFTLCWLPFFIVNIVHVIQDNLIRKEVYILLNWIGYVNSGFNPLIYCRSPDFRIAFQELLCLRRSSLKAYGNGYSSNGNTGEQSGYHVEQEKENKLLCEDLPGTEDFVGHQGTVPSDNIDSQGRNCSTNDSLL
# Giardia kill – Giardia lamblia killing. Giardia lamblia trophozoite viability. AID 540267. hit rate 0.15% among 340,000. activity change, % at 7.66 µM, hits read low; in the data active = activity change below about -80%; inconclusive = between about -30% and that limit;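 note: parasites exposed to compound for two days anaerobically before the ATP read; % is set by controls: 0 for no effect and ±100 for the full control effect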
#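 Giardia lamblia trophozoites (100 cells/well) were incubated with compounds for 48 h at 37 deg C under anaerobic conditions. Viability was read as ATP content by one-step luminescence after 15-30 min at room temperature.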
# Mito fusion yeast – mitochondrial division inhibition or fusion activation. hit rate 0.23% among 320,000. S. cerevisiae fusion-defective mutant growth rescue, CellTiterGlo 48 h. AID 485298. Potency, µM (top dose mostly 46.1 µM), inactives show top-dose growth rescue (activation), most hits filed as activators; note: potency is the fitted concentration of half-maximal effect; % of control where 0% means no effect; nearly all actives have a fitted effect of over 45% in size
#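 Temperature-sensitive fusion-defective S. cerevisiae (e.g. fzo1-1, mgm1-5) were grown with compound in YPEG medium (3% ethanol, 3% glycerol) for 48 hours at 37C. Growth rescue was measured as viability by CellTiterGlo luminescence after 10 minutes at ambient.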
# uPA generation – cell surface uPA generation inhibition; Potency, µM (titrated, usually from 38.3 µM), inactives show at the top dose activity change, negative = inhibition, usual class: inhibitors; cell surface uPA generation assay, qHTS; hit rate 0.31% among 330,000; AID 540303; active = well fitted inhibition curve with a large enough effect; inconclusive = small, poorly fitted or top-dose-only effect; inactive = no such curve, though single readings can be large or run the other way; tested in mouse RAW 264.7 cells; note: potency is the fitted concentration of half-maximal effect; % is set by controls: 0 for no effect and ±100 for the full control effect; nearly all actives have a fitted effect of over 55% in size
# Active calls of the source: *; ? = inconclusive; nt = no result given. Only some compounds are listed: those with a hit (about 2.1% of all), similar ones and a draw of the others. Unless noted, calls come from the whole dose curve; as a rule, active = well fitted curve in the direction sought with a large enough effect; inconclusive = small, poorly fitted or top-dose-only effect, or another doubt; inactive = no such curve, though single readings can be large; an effect the other way counts as inactive or inconclusive.
SMILES,ClpP mod,p53 reactivation,B2AR arrestin,Giardia kill,Mito fusion yeast,uPA generation
CCc1ccc2c(Cl)c(C(=O)N/N=C/c3c[nH]c4ccccc34)sc2c1,25.1µM*,0.6%,0.3%,-10.2,6.0%,-13.8%
O=C(Cc1ccc(OCc2ccccc2)cc1)NO,0.9%,nt,nt,nt,nt,nt
COC(=O)c1ccccc1NC(=O)N1CCN(C(=O)c2ccco2)CC1,22.4µM*,-4.7%,-0.4%,4.1,0.0%,3.1%
CCN(CC(=O)Nc1c(F)cccc1F)C(=O)c1cn2ccccc2n1,?,-4.6%,-0.4%,-9.3,-3.0%,5.4%
Clc1ccc(-c2nnc(-c3ccco3)nc2N2CCCCC2)cc1,1.6%,-3.3%,-0.2%,-15.1,11.2µM*,0.1%
COC(=O)c1ccc2c(c1)C(=O)/C(=C/c1ccc(C)cc1)O2,28.2µM*,10.2%,-0.6%,12.5,0.8%,1.7%
O=C(NC1C2CC3CC(C2)CC1C3)c1ccc2c(c1)OCO2 (configuration not stated),20µM*,5.8%,-0.3%,22.9,5.6%,3.9%
O=C(COc1cccc(Cl)c1)N1CCC(c2nc3ccccc3s2)CC1,0.7%,nt,nt,nt,nt,nt
CC1(C)Cc2cccc(OCC(=O)OCC(=O)Nc3ccc(C(N)=O)cc3)c2O1,25.1µM*,-2.5%,0.3%,-7.6,1.7%,1.3%
O=C(NCc1cccc(Br)c1)c1ccc(-n2cnc3cccnc32)cc1,-7.6%,nt,nt,nt,nt,nt
Cc1ccccc1OCC(=O)Nc1ccc(-c2nc3ncccc3o2)cc1,4.5%,nt,nt,nt,nt,nt
CC(C)Oc1ccc(C(=O)N/N=C/c2ccc(-c3ccc(S(=O)(=O)Nc4ncccn4)cc3)o2)cc1,14.1µM*,1.4%,0.2%,-3.0,-1.1%,2.6%
CC1CCCN(c2nc(-c3cccnc3)nc3scc(-c4ccccc4)c23)C1 (configuration not stated),14.1µM*,4.5%,-0.1%,-9.8,23.9%,1.4%
Clc1nc(-c2ccccn2)nc2scc(-c3ccccc3)c12,28.2µM*,11.2µM*,-0.6%,?,14.9%,10µM*
O=C(CC1N=C2c3ccccc3N=C(SCc3cccc(F)c3)N2C1=O)NC1CCCCC1 (configuration not stated),0.4%,nt,nt,nt,nt,nt
CC(=O)Nc1cc2nn(-c3ccccc3)nc2cc1Cl,20µM*,?,0.0%,5.5,4.6%,-6.7%
COc1ccccc1C=CC(=O)C=Cc1ccccc1OC,28.2µM*,nt,nt,-1.4,nt,-10.9%
Clc1ccc(-c2nnc(-c3ccc(Br)cc3)c(N3CCSCC3)n2)cc1,0.9%,3.8%,0.1%,-6.0,3.2%,-0.1%
Cc1cccc(-n2ncc3c(N(C)C4CCCCC4)ncnc32)c1,?,5.4%,3.7%,?,8.3%,1.41µM*
C/C(=N\NC(=O)c1ccncc1)c1cc2ccccc2oc1=O,2.0%,-5.3%,0.1%,-1.5,-4.0%,-1.3%
Cc1ccc(NC(=O)Cn2c(=O)n(Cc3ccc(C(=O)NCc4ccc5c(c4)OCO5)cc3)c(=O)c3ccccc32)cc1,22.4µM*,nt,nt,nt,nt,nt
CCCc1cnc2c(c1SCC(=O)N1CCC(C)CC1)c(=O)n(C)c(=O)n2C,0.4%,nt,nt,nt,nt,nt
COc1ccccc1CNS(=O)(=O)c1c(C)nc2sccn2c1=O,-28.2%,5.1%,-0.3%,-10.1,0.2%,5.3%
COC(=O)c1cc2nc(-c3ccccc3)cc(C)n2n1,?,-9.5%,0.1%,17.8,11.0%,-4.3%
COc1ccc(-n2nc(C(=O)Nc3ccc(C(C)=O)cc3)nc2-c2ccccc2)cc1,-2.7%,nt,nt,nt,nt,nt
SMILES,ClpP mod,p53 reactivation,B2AR arrestin,Giardia kill,Mito fusion yeast,uPA generation
CC(=O)Oc1cc(C(=O)OCC(=O)NC23CC4CC(CC(C4)C2)C3)cc(OC(C)=O)c1OC(C)=O,-6.5%,nt,nt,16.8,nt,10µM*
Cc1cccn2c(=O)c3cc(C(=O)NCCc4ccccc4)c(=N)n(CCCn4ccnc4)c3nc12,17.8µM*,9.7%,-0.1%,3.6,-0.5%,6.6%
Cc1noc(C)c1C(=O)OCC(=O)N(C)C1CCS(=O)(=O)C1 (configuration not stated),nt,0.2%,-0.1%,-11.2,6.1%,-2.3%
CCN(CC)CCNC(=O)Cn1c(-c2ccccn2)nc2ccccc21,14.1µM*,7.8%,0.0%,14.1,-1.5%,nt
COC(=O)c1[nH]c2ccc(C)cc2c1NC(=O)CCN1CCN(Cc2ccc3c(c2)OCO3)CC1,20µM*,-2.8%,0.1%,3.6,-0.6%,-1.3%
COc1ccc(/C=N/NC(=O)CCc2n[nH]c(=O)[nH]c2=O)cc1OC,-6.3%,1.0%,0.3%,-7.1,1.2%,-1.4%
CCOC(=O)c1cnn(-c2nc(-c3ccccc3F)cs2)c1C(F)(F)F,35.5µM*,5.7%,-0.2%,0.9,-5.7%,nt
CC1CCC(N2CC(=O)N(C3CCCCC3)C(c3ccc(Cl)cc3)C2=O)CC1 (configuration not stated),0.8%,nt,nt,nt,nt,nt
Cc1ccc(-c2cc(C(=O)NCCCN3CCCC3)c3ccccc3n2)cc1C,nt,-4.0%,0.5%,-13.4,-23.2%,-1.4%
O=C(Nc1ccon1)C1CCN(S(=O)(=O)c2cccs2)CC1,25.1µM*,-5.4%,-0.9%,-5.5,-1.5%,-8.2%
Cc1nnc(SCC(=O)NCC2CCCO2)n1-c1ccccc1 (configuration not stated),0.2%,-2.6%,0.2%,7.8,3.7%,3.9%
O=C(CSc1nc2[nH]c(=O)cc(O)c2s1)Nc1nncs1,nt,nt,nt,-3.0,nt,-0.6%
Cc1csc2nc(-c3ccc(NS(=O)(=O)c4cc(F)ccc4F)cc3)cn12,-0.1%,nt,nt,nt,nt,nt
CN1CCN(c2nc(-c3cccnc3)nc3scc(-c4ccccc4)c23)CC1,nt,10.1%,0.0%,8.6,1.4%,-8.4%
COc1ccc(NC(=O)c2cc(S(=O)(=O)NCCC3=CCCCC3)ccc2F)cc1,-1.0%,nt,nt,nt,nt,nt
Cc1ccc(NC(=O)CSc2nnc3[nH]c(=O)cc(-c4ccccc4)n23)cc1Cl,3.9%,nt,nt,nt,nt,nt
Cc1cc(C(=O)CSc2nc(N)cc(=O)[nH]2)c(C)n1-c1ccc(OC(F)F)cc1,31.6µM*,-2.9%,0.1%,7.7,-2.7%,-3.3%
Nc1nsc2ccccc12,31.6µM*,-37.0%,-0.1%,-27.7,?,?
Cc1nn(CC(=O)NC2CCCCC2)c(=O)c2cc3cc(F)ccc3n12,-25.9%,nt,nt,nt,nt,nt
COc1ccccc1CN(Cc1cc2cc3c(cc2[nH]c1=O)OCCO3)Cc1nnnn1Cc1ccco1,28.2µM*,-2.0%,-1.0%,-4.2,3.4%,nt
CC1CCN(S(=O)(=O)c2ccc3c(c2)C(=NO)c2cc(S(=O)(=O)N4CCC(C)CC4)ccc2-3)CC1,-27.8%,-5.9%,-1.4%,5.4,0.6%,-15.0%
CC(C)N1CCCC(C)(C(=O)Nc2cccc(Oc3ccccc3)c2)C1 (configuration not stated),-2.9%,nt,nt,nt,nt,nt
CN1CC(=O)N2C(c3cccc([N+](=O)[O-])c3)c3[nH]c4ccccc4c3C[C@H]2C1=O (some centres not stated),-0.2%,-3.7%,-0.4%,10.2,2.7%,0.398µM*
